Compound activity as filed in PubChem BioAssay.
MIN6 prolif-1 – inducers of beta-cell replication in MIN6 cells. MIN6 cells proliferation, ATPlite luminescence, 48 h; cells starved in 0.2% serum; 100% = growth in 10% serum. proliferation, % at 10 µM. 330,000 tested, 0.29% active. AID 2380;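 active means compounds whose signal lies at least 3.5 SD above the mean of all wells on their plate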;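 further: 0% = DMSO-treated cells in low-serum medium and 100% = 10% serum control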
CendR NRP1 mod – modulators of CendR peptide binding to human neuropilin-1. FAM-RPARPAR peptide binding to NRP-1, fluorescence polarization. inhibition, % at 25 µM. 360,000 tested, 0.85% active. AID 602438;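 active means inhibition or corrected inhibition above about 18%, plus a signal ratio from 0.5 to 1.5, limit read from the data, passing the limit was not always enough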
APOBEC3A inh – inhibitors of human APOBEC3A DNA deaminase. P31941. recombinant A3A, FAM/TAMRA ssDNA deamination fluorescence. inhibition, % at 20 µM. 330,000 tested, 0.41% active;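 active means at least 40% inhibition at 20 µM here, with at most 30% in a related deaminase screen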;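 further: plate controls were A3A with DMSO for no effect and wells lacking A3A enzyme for full effect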
APOBEC3G inh – inhibitors of human APOBEC3G DNA deaminase | Q9HC16 | recombinant A3G, ssDNA deamination FAM/TAMRA fluorescence | inhibition, % at 20 µM | 330,000 tested, 0.28% active;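 active means inhibition of at least 40% at 20 µM, with no more than 30% in the related APOBEC3A deaminase screen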;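 further: plate controls were DMSO wells with A3G for no effect and wells lacking A3G enzyme for full effect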
Target sequence (Q9HC16 whole entry, looked up): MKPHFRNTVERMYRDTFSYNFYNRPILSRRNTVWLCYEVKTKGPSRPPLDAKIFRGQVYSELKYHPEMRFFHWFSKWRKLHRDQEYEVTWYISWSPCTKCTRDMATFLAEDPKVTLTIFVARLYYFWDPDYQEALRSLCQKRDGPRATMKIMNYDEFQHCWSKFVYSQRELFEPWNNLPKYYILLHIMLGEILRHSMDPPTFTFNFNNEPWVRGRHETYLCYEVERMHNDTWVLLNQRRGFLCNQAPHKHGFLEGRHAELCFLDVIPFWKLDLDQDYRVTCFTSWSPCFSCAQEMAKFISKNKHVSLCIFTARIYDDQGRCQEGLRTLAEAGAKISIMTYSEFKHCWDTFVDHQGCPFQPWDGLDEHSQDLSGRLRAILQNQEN
VLA-4 inh – inhibition in a human VLA-4 binding assay; P13612; VLA-4 expressing cells, ligand binding flow cytometry; inhibition, % (about 7 µM as worked out from the volumes in the protocol); 330,000 tested, 0.2% active; in the data active means inhibition above about 50%
MIN6 prolif-2 – MIN6 beta-cell replication induction, confirmed; shares compounds with MIN6 prolif-1; MIN6 beta-cell proliferation, ATPlite luminescence, 48 h; cells kept in 0.2% serum; scaled between 0.2% and 10% serum; proliferation increase, % at 50 µM; 920 tested, under 10 active;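 active means proliferation increase above 40% at any of the four tested concentrations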
VLA-4 mod pick – human VLA-4 allosteric modulation in cherry picked compounds. inhibition, % at 6.7 µM. U937 cells, HUTS-21 LIBS mAb binding, flow cytometry; LDV ligand present at threefold Kd. AID 2813. shares compounds with VLA-4 inh. 1,300 tested, 2% active; in the data active means inhibition above about 40%;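 further: 0% = ligand without compound and 100% = no ligand background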
A3A conf – confirmation of human APOBEC3A DNA deaminase inhibitors. recombinant A3A, ssDNA deaminase UDG fluorescence assay. inhibition, % at 20 µM. 1,400 tested, 63% active. shares compounds with APOBEC3A inh;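 active means inhibition reaching a set limit, 80% of the first screen's cutoff, at 20 µM in any replicate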;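 further: plate controls were DMSO wells with A3A for no effect and wells lacking A3A enzyme for full effect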
An asterisk follows results filed as active; . = no result shown. In the library only some 1.8% were active in any assay of this set; here they are far more common.

SMILES | MIN6 prolif-1 | CendR NRP1 mod | APOBEC3A inh | APOBEC3G inh | VLA-4 inh | VLA-4 mod pick | others
COc1ccccc1CNC(=O)CNC(=O)c1ccc(Br)o1 | -2 | 10 | -1 | -7 | -12 | .
O=C(c1cc(C2CC2)nn1-c1ccccc1)N1CCN(S(=O)(=O)c2cccc(F)c2)CC1 | -2 | 4 | 4 | -2 | 9 | .
COc1ccccc1CNC(=O)CCCn1nc(C)n2ccnc2c1=O | -2 | 4 | -6 | -5 | -35 | .
Cc1ccc([C@H]2C(C(=O)O)=C[C@@H](CC3CCCC3)N2S(=O)(=O)c2ccc(C)cc2)cc1 | 1 | -5 | -2 | -3 | 48 | .
Cn1nnnc1SCC(=O)N1CCN(S(=O)(=O)c2ccccc2)CC1 | 0 | 7 | -3 | -7 | 51* | 5
CC1=C(C(=O)OCC2CCCO2)C(c2ccc(O)cc2)NC(=O)N1 (centres undefined) | -4 | -1 | 0 | -1 | 2 | .
CN(c1ccc(C(=O)Nc2cccnc2)cc1)S(=O)(=O)c1ccccc1 | 0.0* | 15 | 52* | 2 | 10 | . | MIN6 prolif-2=2;A3A conf=28
Cc1ccc(-c2nc(-c3ccccc3)no2)cc1 | -6 | 10 | 0 | -2 | 95* | 0
COc1ccc(CN(C(=O)c2cc(=O)c3ccccc3o2)C2CCS(=O)(=O)C2)cc1 (centres undefined) | 6 | 18 | -7 | -7 | -1 | .
CC(C)(NC(=O)c1ccccc1)c1nc2ccccc2s1 | 1 | 8 | 4 | 22 | -12 | .
Cc1ccc(-c2nnc3ccc(SC(C)C(=O)O)nn23)cc1 (centres undefined) | 1 | -1 | -3 | -1 | -12 | -1
CCCCNC(=O)c1onc(CSc2nc3ccccc3[nH]2)c1C(=O)NCCCC | -3 | 3 | -1 | -7 | 18 | .
COc1ccc(-n2c(=O)[nH]cc(C(=O)Nc3ccccc3)c2=O)cc1 | -2 | -9 | 0 | -1 | 55* | 1
Cc1ccc(-c2nn3c(C)nnc3c3ccccc23)cc1S(=O)(=O)NCc1ccco1 | 0 | -11 | -3 | -7 | -5 | 0
COC(=O)c1c(C(=O)OC)c(-c2ccc(F)cc2)n2c1CS(=O)(=O)C2 | 0 | -4 | -3 | -11 | 41 | -13
CC(=O)NC1=CC(=C[N+](=O)[O-])C=C1O | . | -4 | . | . | . | .
COc1ccc(CN(CC(=O)NC(C)C)C(=O)CCC(=O)Nc2nccs2)cc1 | 0 | -1 | 0 | -1 | 3 | .
Cc1ccc(N(C(=O)c2csnn2)C(C(=O)NC(C)(C)C)c2cccs2)cc1 (centres undefined) | 0 | -1 | -1 | 6 | -8 | .
CC(=O)c1c(C)n(-c2ccccc2)c2ccc(OCC(N)=O)cc12 | 1 | -8 | -6 | -7 | 4 | .
Cc1noc(C)c1CSCC(=O)Nc1nc2ccc(S(C)(=O)=O)cc2s1 | -3 | 2 | 44* | 2 | 50* | 0 | A3A conf=15
C=CCNC(=O)c1ccccc1NC(=O)COc1ccccc1 | 8.4* | 0 | -2 | -1 | 54* | 12 | MIN6 prolif-2=1
COc1ccc([C@H]2C(C(=O)O)=C[C@@H](CC3CCCC3)N2S(=O)(=O)c2ccc(C)cc2)cc1OC | -3 | -9 | 0 | -2 | -2 | 13
CCC(C)C(NC(=O)C(N)CC(C)C)C(=O)NC(CCC(=O)OCc1ccccc1)C(N)=O (centres undefined) | -1 | 21 | -2 | -1 | 54* | 5
Nc1ccn([C@@H]2O[C@H](CO)[C@@H](O)[C@@H]2O)c(=O)n1 | . | 8 | . | . | 53* | 8
COc1cccc(C(=O)O/N=C(\N)c2ccc(C)cc2)c1 | -5 | -1 | -1 | -9 | 42 | -22
N#C/C(=C\c1ccc(F)cc1)c1nc(-c2ccco2)cs1 | 3 | -39 | 2 | -2 | -8 | .
O=C(Nc1ccccc1Cl)C1CC(=O)N(Cc2ccco2)C1 (centres undefined) | 1 | 4 | -4 | -9 | 17 | .
FC(F)(F)c1cccc(NC(=S)Nc2ccc(Cl)cc2Cl)c1 | -8 | 15 | 2 | 8 | 90* | 11
